± gives the standard deviation.
tested on: MILI (PIWIL2) piRISC loaded with piRNA #1 (26 nt); assay: pre-steady-state target cleavage rate (min^-1); guide: piRNA #1 5'p-UGAGGUAGUAGGUUGUAUAGUAUCCA; MIWI and MILI are mouse PIWI proteins and EfPiwi is from a freshwater sponge; tags in brackets are library labels; higher = faster piRNA-guided slicing of the target; details: auxiliary factor: 500 nM mouse GTSF1
Procedure, shortened: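 Cleave-'n-Seq: a transcribed, DNA-blocked target RNA library (0.1 nM) was mixed with 1 nM active affinity-purified piRISC carrying one synthetic guide, with or without 500 nM GTSF1 partner protein, in HEPES–potassium acetate buffer at 33 °C for 0–8 or 0–960 min. Uncleaved targets were sequenced and normalised to depth and to weakly complementary targets. Three trials were pooled, and k3 was capped at 0.0001 min^-1. The pre-steady-state cleavage rate came from a burst-and-steady-state fit.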

Row | Sequence | pre-steady-state target cleavage rate
1 | GGAGACCUAACUAUACAUCCUAGUACCUCA | 0.0577 ± 0.02
2 | GGAGACCUAACUAUUCAACCUACAACCUCA | 0.129 ± 0.021
3 | GGAGACCUAACUAUACAACUUACUACCUCA | 0.0179 ± 0.0043
4 | GGAGACCUAUGUAUUCAUCCUACUACCUCA | 0.0771 ± 0.011
5 | GGAGACCUUACUAUACAACCUAAUACCUCA | 0.102 ± 0.014
6 | GGAGACCUUACUAUACAACCUACUACUCA | 0.216 ± 0.025
7 | GGAGAGGAAACUAAACAACCUACUACCUCA | 0.229 ± 0.03
8 | GGAGACCAUACUAAACAUCCUACUACCUCA | 0.272 ± 0.022
9 | GGAGUGGAAACUAUACAACCUAGUACCUCA | 0.055 ± 0.021
10 | GGAGACCUAAGUAUACAACCUUCUACCUCA | 0.00652 ± 0.0032
11 | GGAGACCUUACUAUACAACCUACUCCUCA | 0.00492 ± 0.0027
12 | GGAGACGAUACUUUACAACCUACUAGCUCA | 0.0695 ± 0.013
13 | GGAGUGGAUUCUAUACAACCUACUUCCUCA | 0.00383 ± 0.0021
14 | GGAGACCUAUCUAGUACAACCUACUACCUCA | 0.0316 ± 0.0066
15 | GGAGACCUAUCUAUACAACCUACUACCACA | 0.136 ± 0.019
16 | GGAGACCUAUGAUAACAACCUACUACCUUCA | 0.00428 ± 0.0025
17 | GGAGAGGAUACUAUAGAACCUACAACCUCA | 0.00427 ± 0.0024
18 | GGAGACCUUAGUAUUCAACCUACUACCUCA | 0.089 ± 0.011
19 | GGAGACCUAUCUCAUACAACCUACUACCUCA | 0.0664 ± 0.01
20 | GGAGACCUUUCUAUUCAACCUACUACCUCA | 0.0926 ± 0.012

Row | Sequence | pre-steady-state target cleavage rate
21 | GGAGACCUAUGAUAUGUUCCUACUACCAGA | < 0.0001
22 | GGAGACCAUACUAUACAACCUAUUACCUCA | 0.234 ± 0.019
23 | GGAGACCUAUCUAUACAACCUACGACCUCA | 0.0973 ± 0.013
24 | GGAGUGGAUACUAUACAACGUACUACCUCA | 0.0277 ± 0.0034
25 | GGAGACCUAUGAAUACAACGUACUUCCUCA | 0.00328 ± 0.0027
26 | GGAGACCUUACAAUACAACCUACUUCCUCA | 0.0632 ± 0.014
27 | GGAGACCUAUGAUUACAAGCUACUACCUCA | 0.0262 ± 0.0067
28 | GGAGACCAUACUUUACAACCUACUACGUCA | 0.0972 ± 0.016
29 | GGAGACCUAUCUAUUCAACCUACUACCACA | 0.144 ± 0.022
30 | GGAGACCUUACUUACAACCUACUACCUCA | 0.0198 ± 0.0056
31 | GGAGACCAUACUAUACAUCCUACUACCACA | 0.279 ± 0.028
32 | GGAGUGGAUACUAUACAACCUACUUGGUCA | < 0.0001
33 | GGAGACCUAUCUAUACUUCCUACUACCUCA | 0.054 ± 0.013
34 | GGAGUGGAUACUAUACAACCUACUAUCCUCA | 0.05 ± 0.0077
35 | GGAGACCUUACUAUACAACCUACCUACCUCA | 0.148 ± 0.015
36 | GGAGUGGAAACUAUUCAACCUACUACCUCA | 0.192 ± 0.017
37 | GGAGACCUAUCUAUACAAGCUACAACCUCA | 0.169 ± 0.015
38 | GGAGACCUAUGAUAUCAACCUACCUACCUCA | 0.00604 ± 0.0032
39 | GGAGACCUAUCUAUACUACCUACUACGUCA | 0.0241 ± 0.0069

From the supplement of paper PMC10338343
